# Experimental data as given in the supplement of paper PMC3334620.
# Over roughly 33,000 sequences, “E-score (-0.5 to 0.5)” has its median near -0.054; the highest 2% begin near 0.39. Shown is part of a subset that was picked to be rich in the highest values.
# Target: Ylr278c (UniProt Q05854)
# Test: PBM E-score (8-mer binding enrichment) (E-score (-0.5 to 0.5)); higher = stronger / more preferred TF binding
# Conditions: protein concentration: 200 nM; construct: GST-DNA-binding domain
# Protocol: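 Universal 'all 10-mer' protein binding microarrays (Agilent AMADID 015681) probed with GST-tagged S. cerevisiae TFs (full-length or DBD) made by in vitro transcription/translation (PURExpress), about 100-200 nM. Bound TF was detected with fluorescent anti-GST. Each ungapped 8-mer (which stands for itself and its reverse complement) is scored by the PBM enrichment score (E-score), a modified Wilcoxon-Mann-Whitney statistic from -0.5 to +0.5, computed with the Universal PBM Analysis Suite. Scale: above 0.35 generally sequence-specific binding.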
# UniProt Q05854, sequence (Q05854 whole entry): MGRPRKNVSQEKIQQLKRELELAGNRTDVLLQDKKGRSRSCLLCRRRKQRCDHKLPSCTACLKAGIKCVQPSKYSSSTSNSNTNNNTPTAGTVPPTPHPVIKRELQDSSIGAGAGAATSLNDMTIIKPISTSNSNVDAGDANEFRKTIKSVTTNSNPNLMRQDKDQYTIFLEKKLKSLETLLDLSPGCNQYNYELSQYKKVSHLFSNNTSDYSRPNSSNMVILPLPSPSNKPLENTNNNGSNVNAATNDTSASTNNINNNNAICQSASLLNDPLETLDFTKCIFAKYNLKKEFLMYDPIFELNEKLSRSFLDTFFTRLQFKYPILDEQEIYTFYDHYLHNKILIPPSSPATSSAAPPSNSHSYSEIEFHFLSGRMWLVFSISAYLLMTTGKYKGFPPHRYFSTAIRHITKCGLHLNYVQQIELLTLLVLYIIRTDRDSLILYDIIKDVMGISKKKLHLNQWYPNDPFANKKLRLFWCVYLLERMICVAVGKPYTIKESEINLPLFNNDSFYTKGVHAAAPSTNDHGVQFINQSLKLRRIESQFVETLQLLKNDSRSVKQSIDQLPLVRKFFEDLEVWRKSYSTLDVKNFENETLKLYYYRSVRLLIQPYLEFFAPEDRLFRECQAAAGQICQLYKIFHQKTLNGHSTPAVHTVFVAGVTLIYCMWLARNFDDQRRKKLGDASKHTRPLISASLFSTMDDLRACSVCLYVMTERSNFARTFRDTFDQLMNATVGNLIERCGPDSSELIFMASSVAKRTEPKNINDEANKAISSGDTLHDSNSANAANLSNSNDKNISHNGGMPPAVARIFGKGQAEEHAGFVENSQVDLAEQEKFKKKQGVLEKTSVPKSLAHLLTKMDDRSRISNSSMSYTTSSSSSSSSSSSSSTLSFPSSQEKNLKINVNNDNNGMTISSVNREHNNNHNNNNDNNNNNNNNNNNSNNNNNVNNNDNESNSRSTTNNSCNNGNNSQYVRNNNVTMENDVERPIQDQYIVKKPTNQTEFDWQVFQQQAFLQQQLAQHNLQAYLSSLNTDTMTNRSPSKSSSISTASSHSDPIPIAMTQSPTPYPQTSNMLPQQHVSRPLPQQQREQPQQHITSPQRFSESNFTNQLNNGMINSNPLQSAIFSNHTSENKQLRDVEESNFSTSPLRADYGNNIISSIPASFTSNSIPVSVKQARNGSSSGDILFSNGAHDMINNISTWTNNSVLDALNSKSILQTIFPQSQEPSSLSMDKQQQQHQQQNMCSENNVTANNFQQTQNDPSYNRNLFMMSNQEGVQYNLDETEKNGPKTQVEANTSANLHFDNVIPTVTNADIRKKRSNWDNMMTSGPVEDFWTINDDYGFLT
row,Sequence,PBM E-score
1,ATGCTGTA,-0.185
2,CAGCGGAC,0.257
3,CCGCCCCC,0.168
4,AGGAATAC,-0.0793
5,CCCGGCCG,0.354
6,AAATTCCG,0.471
7,CGACGCAA,0.114
8,CCGTTCCA,0.0158
9,CCCGCGGG,0.363
10,ATCGGACG,0.357
11,CTCCGAAC,0.457
12,CGAACTGC,0.0356
13,CTTCATGC,-0.0885
14,AAATCGGG,0.276
15,AGCTCACC,-0.00625
16,CGGCCGCA,0.249
17,GGCCGAGA,0.272
18,GCACTAGA,-0.16
19,ATTTAAGA,-0.154
20,AGTGGGAT,-0.00431
21,TCAGCACA,-0.175
22,CTATCGGC,0.239
23,ACCAAGAT,-0.0275
24,CGCCGGAA,0.432
25,CACTGTAC,-0.378

row,Sequence,PBM E-score
1,GCCGAACA,0.21
2,CTCGGACA,0.435
3,AAGCCCGC,0.266
4,ACGCGGAC,0.342
5,CCGGAACC,0.402
6,AACCGGCC,0.275
7,AATTCTCC,0.407
8,AGCCGGTA,0.352
9,GATCTCAC,0.0769
10,CGCCCGGC,0.292
11,CCGGAGAG,0.456
12,ATCGGATA,0.393
13,ATGTCCTG,-0.0169
14,ATTGATCC,0.282
15,ATTTCCGC,0.397
16,ACCCTAAA,0.099
17,GAATCGGC,0.33
18,GGGGCGGA,0.412
19,ACTAGCAA,-0.104
20,CGGGGATC,0.408
21,TATCCTGA,-0.121
22,AAGGCACA,-0.231
23,GGTAGAAA,-0.0702
24,GAGCGCGC,0.182
25,GCGCAGCC,0.0388

row,Sequence,PBM E-score
1,ATCCATCA,-0.135
2,CAACCCCC,-0.0384
3,CCCAGGAG,-0.188
4,AAGGCCGA,0.4
5,AATAAGAC,-0.228
6,CCCGGATC,0.403
7,ATGCCGGA,0.456
8,AGGCGGAA,0.304
9,ACTGTTTC,-0.0349
10,CCGATCCA,0.208
11,TACGCCGA,0.293
12,GCCCGGTA,0.26
13,CAGGAAAA,0.00343
14,CGGACCCC,0.365
15,GGGCTACA,-0.0376
16,ATCGGAGA,0.455
17,GGGAGATA,-0.0385
18,CCGCCCGG,0.402
19,ACGCTCCT,-0.237
20,ATATCGGA,0.391
21,GCGGAGAC,0.4
22,CCCGCGGC,0.336
23,CAAGTGCA,-0.362
24,TACTCGGA,0.342
25,AATTCCCG,0.345

row,Sequence,PBM E-score
1,GACTGGGA,0.0171
2,GCGAGTCA,-0.0556
3,AGCATTGC,-0.106
4,CGCGACAA,0.106
5,ATCTCAAC,-0.00641
6,GTTCGCAA,-0.0313
7,CGTTCCGA,0.288
8,AAGTCGCT,-0.163
9,TAACCGGA,0.431
10,CATCTCCA,0.0295
11,CAACGGCG,0.207
12,GCCCCCGA,0.0674
13,ACGGGATC,0.109
14,CGTCAGAA,-0.25
15,CATCAAGC,-0.0328
16,ATAAGTGA,-0.229
17,GTCAACTA,-0.084
18,CATTGCTA,-0.0953
19,CTCTCCGA,0.394
20,CCCGAGGA,0.061
21,GCTCCATA,-0.175
22,CTTTCCGC,0.332
23,ACACCTAG,-0.13
24,AACCACTG,-0.136
25,GCAACTCC,0.327

row,Sequence,PBM E-score
1,ACACCACT,-0.0175
2,AATCCTGG,-0.0892
3,ATACACAT,-0.212
4,GATGGCCA,-0.102
5,GAATTGCC,0.182
6,GGGAATCA,-0.0137
7,CCGGGATC,0.411
8,AGTATCTG,-0.207
9,CCTCCGAC,0.405
10,ACGGCCGG,0.33
11,CCGCACAC,0.0213
12,ATACTGCC,0.013
13,ACTCCACG,0.0682
14,ACAATGGT,-0.255
15,TCCGCGGA,0.44
16,AATCTCCT,0.0721
17,CGGAGCCA,0.402
18,CCTCCGCA,0.359
19,ACCGGCGT,0.3
20,GAATCCGA,0.368
21,AAGTCCCT,-0.213
22,CCTCAAAG,-0.271
23,CGTATCTC,0.148
24,CTCGGATC,0.34
25,ACCTCAGA,-0.0802

row,Sequence,PBM E-score
1,GCATCGGC,0.308
2,CTCGCGTC,0.0578
3,AAGTGCCT,-0.328
4,AGGAGTTA,0.232
5,CGTTAGAC,-0.0149
6,GGCACTAC,-0.0733
7,AGCGCAGG,0.169
8,CGCCGCCC,0.284
9,CGGAATCA,0.39
10,CCACTGAG,-0.208
11,CTGAGGTC,-0.297
12,GAAAGCAA,0.145
13,ACCTCCAA,-0.209
14,AATGCCGA,0.392
15,CCGCGGAG,0.449
16,GCTCCAGA,-0.103
17,CCGGCCGA,0.415
18,GAGGCTAA,0.0333
19,ATGAGCCG,-0.00632
20,CTCCCGGA,0.398
21,ACTTCAGG,-0.0351
22,AGTTCCGC,0.383
23,AAATCTTA,-0.149
24,CCGGGTTC,0.337
25,CCGGATTC,0.405

row,Sequence,PBM E-score
1,ACTCTGGA,-0.117
2,ATACGGAT,0.256
3,TGCTCTAA,-0.211
4,CAGGTCAG,-0.0413
5,CTGAGGGC,-0.251
6,CGGGCGGA,0.405
7,CCCGGGAC,0.394
8,CAGGGGGC,-0.125
9,TACCGGAA,0.397
10,GGATGCCA,-0.277
11,GGGAGCGA,-0.116
12,GGTCCGAC,0.39
13,TAGATAAA,-0.0204
14,CAGTATGG,-0.195
15,GCTGGGCA,-0.184
16,CAACTTCC,0.22
17,AGTTCGGA,0.391
18,CGGCGGCA,0.281
19,AGGCTCCC,-0.0902
20,ACTCGGAT,0.251
21,TCTCTACA,-0.211
22,ATCCGTAA,0.155
